Shown are actives, neighbours in structure and some others; about 18% of the full set was active somewhere.
DT40 TDP1 CPT: DT40-hTDP1 cell growth loss with CPT | actives 12% (n = 420,000) | Potency, µM (highest dose often 46.2 µM), actives largely listed as inhibitors | chicken DT40 Tdp1-/-;hTDP1 cells + 20 nM CPT, ATP luminescence, 48 h; note: nearly all actives have a fitted effect of over 55% in size
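Chicken DT40 Tdp1-/- cells complemented with human TDP1, 400 cells/well, exposed to compounds plus 20 nM camptothecin for at least 48 h at 37 C; viability read as ATP content by CellTiter-Glo luminescence.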
DT40 TDP1 no CPT: qHTS for Inhibitors of human tyrosyl-DNA phosphodiesterase 1 (TDP1): qHTS in cells in absence of CPT | DT40 Tdp1-/- hTDP1 cells, no CPT, ATP luminescence, 48 h | Potency, µM (doses to about 46.2 µM), hits mostly inhibitors | actives 15% (n = 420,000) | AID 686978, 2013; note: nearly all actives have a fitted effect of over 55% in size
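Seeded 400 DT40-hTDP1 cells/well (vehicle DMSO, no 20 nM CPT); pinned compounds; ≥48 hr at 37 °C; CellTiter-Glo luminescence as viability measure.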
RORgamma inh: inhibitors of mouse ROR gamma transcriptional activity; P51450; Drosophila S2 Gal4-RORgamma UAS-luciferase reporter, 20 h; Potency, µM (series often up to 53.6 µM), usual class: inhibitors; actives 5.4% (n = 310,000); AID 2551; note: nearly all actives have a fitted effect of over 60% in size
Target sequence (P51450 whole entry, looked up, the tested form may be a part): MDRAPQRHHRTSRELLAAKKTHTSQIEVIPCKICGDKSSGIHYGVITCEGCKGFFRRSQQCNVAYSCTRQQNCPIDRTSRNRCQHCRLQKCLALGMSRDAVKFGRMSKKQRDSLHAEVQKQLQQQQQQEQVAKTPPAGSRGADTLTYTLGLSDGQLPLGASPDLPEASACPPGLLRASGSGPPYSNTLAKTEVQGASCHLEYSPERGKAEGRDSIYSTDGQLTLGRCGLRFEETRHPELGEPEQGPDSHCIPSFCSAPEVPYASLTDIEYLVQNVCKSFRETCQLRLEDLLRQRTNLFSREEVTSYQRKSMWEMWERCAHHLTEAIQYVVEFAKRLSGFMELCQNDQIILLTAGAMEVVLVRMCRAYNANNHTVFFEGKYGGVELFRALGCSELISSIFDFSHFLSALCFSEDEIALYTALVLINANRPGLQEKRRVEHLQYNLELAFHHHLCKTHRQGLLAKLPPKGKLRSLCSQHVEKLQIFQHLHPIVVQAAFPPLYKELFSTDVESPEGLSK
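Drosophila S2 cells stably expressing Gal4-DBD/mouse RORγ fusion under metallothionein promoter plus UAS-luciferase; compound 1 h, then 700 uM CuSO4 induction for 20 h at ambient temperature; inhibition read as reduced luminescence.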
IL1B secr inh: blocks inflammasome-driven IL-1 beta release | activity change, % at 57.5 µM | actives 4.7% (n = 360,000) | THP-1 LPS/ATP IL-1B secretion, AlphaLISA, 16 h; hits give low values; in the data active = activity change below about -50%; inconclusive = mostly about -30% to -49%
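THP-1 cells pretreated 1 hr with compounds (up to 57.5 uM final), then stimulated with LPS (250 ng/mL final) plus ATP (1.25 mM final); secreted IL-1B measured by AlphaLISA after 16 hr, decreased signal indicating inhibition.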
LDHA inh: LDHA (human) enzyme inhibition; P00338; purified LDHA, NADH/diaphorase-resazurin fluorescence; hits give low values; activity change, % (values are at about 110 or 230 µM); actives 0.15% (n = 480,000); AID 1347041; in the data active = activity change below about -30%; inconclusive = mostly about -25% to -30%
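Remaining NADH was detected by diaphorase (0.133 mg/mL) converting 37 µM resazurin to fluorescent resorufin, read at 0 and 20 minutes. The preceding 5-minute room-temperature reaction used 2 nM LDHA, 0.2 mM sodium pyruvate and 0.06 mM NADH at pH 7.4.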
Gal4-VP16 FLuc: inhibits Gal4-VP16 luciferase reporter, ROR gamma counter-screen; AID 2546; Drosophila S2 Gal4-VP16 UAS-luciferase, luminescence, 20 h; actives 3.5% (n = 310,000); Potency, µM (titrated, usually from 53.6 µM), hits mostly inhibitors;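 note: Gal4-VP16 expression switched on by copper sulfate through the metallothionein promoter; nearly all actives have a fitted effect of over 50% in size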
Of the large screens only hits and unclear results are named; the others gave an inactive call. Unless noted, calls come from the whole dose curve; as a rule, active = well fitted curve in the direction sought with a large enough effect; inconclusive = small, poorly fitted or top-dose-only effect, or another doubt; inactive = no such curve, though single readings can be large; an effect the other way counts as inactive or inconclusive.

CN(CC(=O)Nc1nccs1)S(=O)(=O)c1ccc(Cl)cc1	none (no result: DT40 TDP1 CPT, DT40 TDP1 no CPT, RORgamma inh, IL1B secr inh, Gal4-VP16 FLuc)
COc1cccc(NC2=C(NCCO)C(=O)c3ccccc3C2=O)c1	DT40 TDP1 CPT inconclusive, DT40 TDP1 no CPT inconclusive, IL1B secr inh -74
CC(C)c1ccc(NC(=O)Cn2cnnc2C#N)cc1	none (no result: DT40 TDP1 CPT, DT40 TDP1 no CPT, RORgamma inh, IL1B secr inh, Gal4-VP16 FLuc)
CCOC(=O)C(=O)Nc1ccccc1OC	none (no result: DT40 TDP1 CPT, DT40 TDP1 no CPT, RORgamma inh, IL1B secr inh, Gal4-VP16 FLuc)
CN(C(=O)Nc1ccc(F)cc1F)C(c1ccc(Cl)cc1)c1nccn1C (stereo unspecified)	none (no result: DT40 TDP1 CPT, DT40 TDP1 no CPT, RORgamma inh, IL1B secr inh, Gal4-VP16 FLuc)
Cc1ccc(-n2c(-c3c(-c4ccccc4)noc3C)n[nH]c2=S)cc1	RORgamma inh 4.5µM, Gal4-VP16 FLuc 10µM
Cc1ccsc1-c1nc2ccccc2s1	none (no result: DT40 TDP1 CPT, DT40 TDP1 no CPT, RORgamma inh, IL1B secr inh, Gal4-VP16 FLuc)
Nc1nc(N2CCN(Cc3ccc(Cl)cc3)CC2)c2[nH]cnc2n1	none (no result: DT40 TDP1 CPT, DT40 TDP1 no CPT, RORgamma inh, IL1B secr inh, Gal4-VP16 FLuc)
CCn1c(C(=O)N2CCCC(C(=O)O)C2)cc2sccc21 (stereo unspecified)	none
Cc1ccc(-c2cc(C(=O)N3CCN(C4CCS(=O)(=O)C4)CC3)c3ccccc3n2)cc1 (stereo unspecified)	DT40 TDP1 CPT 13µM, DT40 TDP1 no CPT inconclusive, IL1B secr inh inconclusive (no result: RORgamma inh, Gal4-VP16 FLuc)
Cc1nn2c(NC(C)C)c3c(nc2c1-c1ccccc1)CCC3	DT40 TDP1 CPT inconclusive, DT40 TDP1 no CPT inconclusive, RORgamma inh 3.5µM, IL1B secr inh inconclusive
COc1ccc(C)cc1NC(=O)C1CCCN(c2ncnc3onc(C)c23)C1 (stereo unspecified)	DT40 TDP1 CPT inconclusive, DT40 TDP1 no CPT 16.4µM (no result: RORgamma inh, IL1B secr inh, Gal4-VP16 FLuc)
Cc1cc(C[n+]2ccccc2)c2nsnc2c1	DT40 TDP1 CPT inconclusive, DT40 TDP1 no CPT 22µM
CCS(=O)(=O)N1CCc2cc(C(=O)CSc3ccc(F)c(F)c3)ccc21	none (no result: DT40 TDP1 CPT, DT40 TDP1 no CPT, RORgamma inh, IL1B secr inh, Gal4-VP16 FLuc)
c1ccc(CN2CCN(C(c3ccccc3)c3nnnn3Cc3ccccc3)CC2)cc1 (stereo unspecified)	DT40 TDP1 CPT inconclusive, DT40 TDP1 no CPT 18µM, IL1B secr inh -58
O=C(O)CNC(=O)c1ccc(-c2ccccc2)cc1	none (no result: DT40 TDP1 CPT, DT40 TDP1 no CPT, RORgamma inh, IL1B secr inh, Gal4-VP16 FLuc)
Cc1noc(C)c1-c1cc(NC2CC2)ncn1	DT40 TDP1 CPT 12µM, DT40 TDP1 no CPT 8.2µM, RORgamma inh inconclusive (no result: IL1B secr inh, LDHA inh)
Cc1c(C(=O)Nc2cc(F)ccc2F)sc2nc(-c3ccccc3)cn12	none (no result: DT40 TDP1 CPT, DT40 TDP1 no CPT, RORgamma inh, IL1B secr inh, Gal4-VP16 FLuc)
O=C(C[n+]1cc(-c2ccccc2)n2c1CCCCC2)c1ccc(Cl)cc1	DT40 TDP1 CPT 20.6µM, DT40 TDP1 no CPT 16.4µM, IL1B secr inh -76.0, Gal4-VP16 FLuc inconclusive
Cc1ccccc1/[N+]([O-])=C/c1ccccc1	none (no result: DT40 TDP1 CPT, DT40 TDP1 no CPT, RORgamma inh, IL1B secr inh, Gal4-VP16 FLuc)
O=c1cc(-c2ccc(F)cc2)oc2ccc(F)cc12	none (no result: DT40 TDP1 CPT, DT40 TDP1 no CPT, RORgamma inh, IL1B secr inh, Gal4-VP16 FLuc)
CC(C)NC(=O)[C@H](CSCc1ccccc1)N1Cc2ccccc2C1=O	none
Cc1ccc(OCc2cc(C(=O)N3CCCC3)no2)cn1	DT40 TDP1 no CPT inconclusive
Cc1ccc2c(Cl)c(C(=O)NCC(c3ccco3)N3CCCC3)sc2c1 (stereo unspecified)	DT40 TDP1 CPT 18µM, DT40 TDP1 no CPT inconclusive
COc1ccc(-c2cccc3c2NC(=O)C3=O)cc1OC	DT40 TDP1 CPT 18µM, DT40 TDP1 no CPT 15µM (no result: RORgamma inh, Gal4-VP16 FLuc)
COc1ccc(C)cc1-n1c(-c2ccncc2)n[nH]c1=S	none
COC(=O)[C@@H](C)NC(=O)NCc1ccc(C)cc1	none (no result: DT40 TDP1 CPT, DT40 TDP1 no CPT, RORgamma inh, IL1B secr inh, Gal4-VP16 FLuc)
Cc1cc(C)cc(OC(=O)/C=C/c2nc3ccccc3s2)c1	none (no result: DT40 TDP1 CPT, DT40 TDP1 no CPT, RORgamma inh, IL1B secr inh, Gal4-VP16 FLuc)
Cc1cccc(NC(=O)C2C(c3ccccc3)C2(Cl)Cl)c1 (stereo unspecified)	DT40 TDP1 CPT inconclusive, DT40 TDP1 no CPT 13µM
CCCCOC(=O)c1ccc(NC(=O)COc2ccc3c(C)cc(=O)oc3c2)cc1	none (no result: DT40 TDP1 CPT, DT40 TDP1 no CPT, RORgamma inh, IL1B secr inh, Gal4-VP16 FLuc)
COc1ccc([C@H]2N[C@]3(CCCN(Cc4ccc(Br)cc4)C3=O)[C@H]3C(=O)N(Cc4ccccc4)C(=O)[C@@H]23)cc1	DT40 TDP1 CPT inconclusive, DT40 TDP1 no CPT 15µM (no result: RORgamma inh, Gal4-VP16 FLuc)
CC(C)(C)Nc1nc(Cl)nc(Nc2ccccc2)n1	DT40 TDP1 CPT inconclusive, DT40 TDP1 no CPT inconclusive, RORgamma inh inconclusive, IL1B secr inh -65

High-throughput results deposited in PubChem BioAssay by National Center for Advancing Translational Sciences (NCATS).
